# Measurements reported in article PMC7862700, “An all-to-all approach to the identification of sequence-specific readers for epigenetic DNA modifications on cytosine”.
# Key:
# Experiment in all cases: DAPPL (digital affinity profiling via proximity ligation, sequencing); 10 mM Tris-HCl pH 7.5, 50 mM NaCl, 1 mM DTT, 4% glycerol, room temperature, 30 min; GST-TFs on glutathione beads, 16-mer random dsDNA library, 0.1% formaldehyde crosslink after washing; high values mean tight binding
# Settings in all cases: protein: recombinant; tags: N-terminal GST; dsDNA, one strand shown
# FLI1 = biological target: T1, FLI1 (Homo sapiens, UniProt Q01543 1-452)
# T1 sequence: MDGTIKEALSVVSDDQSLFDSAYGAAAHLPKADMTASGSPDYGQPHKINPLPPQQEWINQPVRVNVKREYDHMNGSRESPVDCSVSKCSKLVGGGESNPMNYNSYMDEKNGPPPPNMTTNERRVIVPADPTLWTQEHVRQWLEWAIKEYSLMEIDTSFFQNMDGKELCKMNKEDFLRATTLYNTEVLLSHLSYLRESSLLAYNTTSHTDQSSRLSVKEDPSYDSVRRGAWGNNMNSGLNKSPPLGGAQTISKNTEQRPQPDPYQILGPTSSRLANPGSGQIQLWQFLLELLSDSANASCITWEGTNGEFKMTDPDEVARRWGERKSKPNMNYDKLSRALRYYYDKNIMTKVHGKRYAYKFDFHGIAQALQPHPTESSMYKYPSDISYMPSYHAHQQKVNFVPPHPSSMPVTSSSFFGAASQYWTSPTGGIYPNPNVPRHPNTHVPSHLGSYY
# Outline: (§1)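 Human transcription factors fused to GST were expressed in yeast, captured on glutathione beads, given DNA barcodes and pooled with a GST-only negative control. Pools were incubated with 200 nmole of a 16-mer random double-stranded DNA library in Tris/NaCl/DTT/glycerol buffer at room temperature for 30 min. They were then washed, crosslinked with 0.1% formaldehyde, proximity-ligated (BsaI/T4 ligase, 1 h, 37 °C), PCR-amplified and sequenced on an Illumina NextSeq500. Binding signal is each 6-mer's read frequency for a factor divided by its frequency for the GST control.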
# ELK1 = biological target: T2, ELK1 (Homo sapiens, UniProt P19419 1-428)
# T2 sequence: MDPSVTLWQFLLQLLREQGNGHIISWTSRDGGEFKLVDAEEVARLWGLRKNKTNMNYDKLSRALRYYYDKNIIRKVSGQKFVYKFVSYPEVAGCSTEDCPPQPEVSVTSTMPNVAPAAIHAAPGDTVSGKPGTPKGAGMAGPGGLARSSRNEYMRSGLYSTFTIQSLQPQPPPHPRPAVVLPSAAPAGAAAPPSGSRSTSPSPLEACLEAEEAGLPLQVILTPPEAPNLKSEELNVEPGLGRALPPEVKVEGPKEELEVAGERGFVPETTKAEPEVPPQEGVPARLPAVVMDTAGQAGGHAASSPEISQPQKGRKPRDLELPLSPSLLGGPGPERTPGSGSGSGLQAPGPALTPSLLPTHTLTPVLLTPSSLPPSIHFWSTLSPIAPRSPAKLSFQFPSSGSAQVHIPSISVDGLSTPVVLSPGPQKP
# Outline: as §1
# GABPA = biological target: T3, GABPA (Homo sapiens, UniProt Q06546 1-454)
# T3 sequence: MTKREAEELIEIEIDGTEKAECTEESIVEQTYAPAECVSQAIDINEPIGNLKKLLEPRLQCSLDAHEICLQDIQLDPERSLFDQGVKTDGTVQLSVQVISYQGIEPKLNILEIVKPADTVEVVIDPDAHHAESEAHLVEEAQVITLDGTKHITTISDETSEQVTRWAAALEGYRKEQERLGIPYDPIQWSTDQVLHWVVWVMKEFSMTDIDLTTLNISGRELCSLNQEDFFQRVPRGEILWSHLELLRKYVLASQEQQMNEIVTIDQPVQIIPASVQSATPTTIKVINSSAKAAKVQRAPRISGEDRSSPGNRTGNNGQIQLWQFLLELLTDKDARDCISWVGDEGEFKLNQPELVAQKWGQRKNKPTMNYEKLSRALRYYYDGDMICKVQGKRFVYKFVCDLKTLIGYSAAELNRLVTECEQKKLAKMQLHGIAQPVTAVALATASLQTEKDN
# Outline: as §1
# ERG = biological target: T4, ERG (Homo sapiens, UniProt P11308 1-479)
# T4 sequence: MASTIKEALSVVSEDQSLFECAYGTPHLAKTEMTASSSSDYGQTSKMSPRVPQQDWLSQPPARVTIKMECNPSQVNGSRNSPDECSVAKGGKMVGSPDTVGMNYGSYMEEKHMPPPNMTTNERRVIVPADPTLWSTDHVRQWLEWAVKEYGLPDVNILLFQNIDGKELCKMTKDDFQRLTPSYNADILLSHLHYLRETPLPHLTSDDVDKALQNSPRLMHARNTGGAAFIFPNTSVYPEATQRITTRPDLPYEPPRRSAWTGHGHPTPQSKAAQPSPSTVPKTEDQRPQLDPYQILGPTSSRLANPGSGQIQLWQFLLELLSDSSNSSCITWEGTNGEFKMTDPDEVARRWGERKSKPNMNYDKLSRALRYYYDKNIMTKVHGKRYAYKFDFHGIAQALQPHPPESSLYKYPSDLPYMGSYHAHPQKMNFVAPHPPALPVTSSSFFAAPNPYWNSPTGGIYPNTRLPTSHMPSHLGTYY
# Outline: as §1
# ELF1 = ELF1 (Homo sapiens, UniProt P32519 1-619)
# Outline: as §1
# EHF = biological target: T5, EHF (Homo sapiens, UniProt Q9NZC4 1-300)
# T5 sequence: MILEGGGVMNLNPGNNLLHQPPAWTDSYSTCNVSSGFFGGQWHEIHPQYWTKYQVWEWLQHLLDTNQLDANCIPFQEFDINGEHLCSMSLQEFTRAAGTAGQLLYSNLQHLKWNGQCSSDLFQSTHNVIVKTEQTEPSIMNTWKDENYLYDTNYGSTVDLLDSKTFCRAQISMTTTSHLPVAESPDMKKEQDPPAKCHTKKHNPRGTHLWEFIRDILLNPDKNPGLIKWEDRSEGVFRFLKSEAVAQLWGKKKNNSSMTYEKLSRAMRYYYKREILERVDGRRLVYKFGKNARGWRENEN
# Outline: as §1
# SPI1 = SPI1 (Homo sapiens, UniProt P17947 1-270)
# Outline: as §1
# SPIB = SPIB (Homo sapiens, UniProt Q01892 1-262)
# Outline: as §1
# ELK3 = biological target: T6, ELK3 (Homo sapiens, UniProt P41970 1-407)
# T6 sequence: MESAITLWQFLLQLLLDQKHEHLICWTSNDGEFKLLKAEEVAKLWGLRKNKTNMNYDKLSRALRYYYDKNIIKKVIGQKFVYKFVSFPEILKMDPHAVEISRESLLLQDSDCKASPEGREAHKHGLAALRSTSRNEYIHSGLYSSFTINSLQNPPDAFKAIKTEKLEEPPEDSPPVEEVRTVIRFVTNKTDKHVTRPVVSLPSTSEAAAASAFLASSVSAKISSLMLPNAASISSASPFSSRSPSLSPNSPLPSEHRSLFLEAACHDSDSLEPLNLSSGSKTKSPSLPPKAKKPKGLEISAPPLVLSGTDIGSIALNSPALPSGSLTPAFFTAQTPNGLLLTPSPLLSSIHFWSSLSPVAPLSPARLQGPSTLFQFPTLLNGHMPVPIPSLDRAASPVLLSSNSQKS
# Outline: as §1
# FEV = biological target: T7, FEV (Homo sapiens, UniProt Q99581 1-238)
# T7 sequence: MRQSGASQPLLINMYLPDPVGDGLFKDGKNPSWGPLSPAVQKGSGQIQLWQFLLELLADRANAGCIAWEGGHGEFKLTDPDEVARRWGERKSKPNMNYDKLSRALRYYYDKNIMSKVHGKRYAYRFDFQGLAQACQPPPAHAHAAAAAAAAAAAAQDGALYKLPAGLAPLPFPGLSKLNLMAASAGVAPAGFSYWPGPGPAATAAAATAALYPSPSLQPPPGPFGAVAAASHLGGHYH
# Outline: as §1
# ETV5 = ETV5 (Homo sapiens, UniProt P41161 1-510)
# Outline: as §1
# SPIC = biological target: T8, SPIC (Homo sapiens, UniProt Q8N5J4 1-248)
# T8 sequence: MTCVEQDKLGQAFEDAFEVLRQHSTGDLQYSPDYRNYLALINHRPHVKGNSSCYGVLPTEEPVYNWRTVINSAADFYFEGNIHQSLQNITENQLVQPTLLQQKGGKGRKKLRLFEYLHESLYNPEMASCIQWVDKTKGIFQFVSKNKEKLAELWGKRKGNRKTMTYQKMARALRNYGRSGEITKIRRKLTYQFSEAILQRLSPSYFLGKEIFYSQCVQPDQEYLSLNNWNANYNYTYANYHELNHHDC
# Outline: as §1
# ELF4 = ELF4 (Homo sapiens, UniProt Q99607 1-663)
# Outline: as §1
# ELK4 = biological target: T9, ELK4 (Homo sapiens, UniProt P28324-2 1-405)
# T9 sequence: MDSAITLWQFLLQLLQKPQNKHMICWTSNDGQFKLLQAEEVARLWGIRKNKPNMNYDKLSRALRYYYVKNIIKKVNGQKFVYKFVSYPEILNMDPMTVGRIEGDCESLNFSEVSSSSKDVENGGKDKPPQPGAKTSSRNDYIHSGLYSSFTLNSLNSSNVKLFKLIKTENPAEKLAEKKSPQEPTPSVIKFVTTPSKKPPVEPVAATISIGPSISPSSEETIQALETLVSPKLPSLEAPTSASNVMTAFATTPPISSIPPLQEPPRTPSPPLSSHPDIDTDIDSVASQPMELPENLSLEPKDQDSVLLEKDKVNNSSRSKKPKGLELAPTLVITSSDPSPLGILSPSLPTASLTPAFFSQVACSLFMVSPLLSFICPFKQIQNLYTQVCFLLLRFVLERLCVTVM
# Outline: as §1
# ETV2 = biological target: T10, ETV2 (Homo sapiens, UniProt O00321 1-342)
# T10 sequence: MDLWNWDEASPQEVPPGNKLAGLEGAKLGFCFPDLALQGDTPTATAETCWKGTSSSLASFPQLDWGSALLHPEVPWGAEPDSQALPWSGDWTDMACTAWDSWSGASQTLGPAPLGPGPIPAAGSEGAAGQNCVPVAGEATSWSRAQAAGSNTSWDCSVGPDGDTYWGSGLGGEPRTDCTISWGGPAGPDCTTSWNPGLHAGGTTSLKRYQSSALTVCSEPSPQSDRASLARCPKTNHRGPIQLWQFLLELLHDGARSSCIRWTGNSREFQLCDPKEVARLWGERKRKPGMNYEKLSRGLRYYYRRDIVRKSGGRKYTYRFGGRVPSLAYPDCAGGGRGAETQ
# Outline: as §1
# ELF3 = biological target: T11, ELF3 (Homo sapiens, UniProt P78545 1-371)
# T11 sequence: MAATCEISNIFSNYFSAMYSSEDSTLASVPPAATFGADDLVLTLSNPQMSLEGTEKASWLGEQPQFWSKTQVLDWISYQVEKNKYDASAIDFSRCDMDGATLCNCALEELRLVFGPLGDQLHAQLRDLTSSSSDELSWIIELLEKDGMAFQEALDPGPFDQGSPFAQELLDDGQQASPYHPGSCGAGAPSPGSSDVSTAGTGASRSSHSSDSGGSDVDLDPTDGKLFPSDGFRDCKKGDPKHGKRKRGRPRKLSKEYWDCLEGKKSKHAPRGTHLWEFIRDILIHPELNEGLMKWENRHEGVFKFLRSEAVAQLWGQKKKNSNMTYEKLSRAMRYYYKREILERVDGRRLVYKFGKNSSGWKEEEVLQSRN
# Outline: as §1
# ETV1 = ETV1 (Homo sapiens, UniProt P50549 1-477)
# Outline: as §1
# ETV5, sequence (P41161 whole entry): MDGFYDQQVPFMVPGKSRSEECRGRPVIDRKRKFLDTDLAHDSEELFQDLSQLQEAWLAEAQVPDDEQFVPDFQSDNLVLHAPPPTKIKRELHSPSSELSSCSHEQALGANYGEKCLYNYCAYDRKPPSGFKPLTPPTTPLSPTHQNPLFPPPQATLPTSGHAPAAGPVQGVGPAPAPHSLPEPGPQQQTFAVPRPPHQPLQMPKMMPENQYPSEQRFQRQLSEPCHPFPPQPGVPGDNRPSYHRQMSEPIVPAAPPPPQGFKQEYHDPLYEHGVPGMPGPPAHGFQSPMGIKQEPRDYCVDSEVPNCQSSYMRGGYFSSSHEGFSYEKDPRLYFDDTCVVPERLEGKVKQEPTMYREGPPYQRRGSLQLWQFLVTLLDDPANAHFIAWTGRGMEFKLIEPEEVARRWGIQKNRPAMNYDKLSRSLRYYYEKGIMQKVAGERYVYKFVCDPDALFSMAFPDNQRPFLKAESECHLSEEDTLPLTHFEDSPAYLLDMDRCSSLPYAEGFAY
# ELF4, sequence (Q99607 whole entry): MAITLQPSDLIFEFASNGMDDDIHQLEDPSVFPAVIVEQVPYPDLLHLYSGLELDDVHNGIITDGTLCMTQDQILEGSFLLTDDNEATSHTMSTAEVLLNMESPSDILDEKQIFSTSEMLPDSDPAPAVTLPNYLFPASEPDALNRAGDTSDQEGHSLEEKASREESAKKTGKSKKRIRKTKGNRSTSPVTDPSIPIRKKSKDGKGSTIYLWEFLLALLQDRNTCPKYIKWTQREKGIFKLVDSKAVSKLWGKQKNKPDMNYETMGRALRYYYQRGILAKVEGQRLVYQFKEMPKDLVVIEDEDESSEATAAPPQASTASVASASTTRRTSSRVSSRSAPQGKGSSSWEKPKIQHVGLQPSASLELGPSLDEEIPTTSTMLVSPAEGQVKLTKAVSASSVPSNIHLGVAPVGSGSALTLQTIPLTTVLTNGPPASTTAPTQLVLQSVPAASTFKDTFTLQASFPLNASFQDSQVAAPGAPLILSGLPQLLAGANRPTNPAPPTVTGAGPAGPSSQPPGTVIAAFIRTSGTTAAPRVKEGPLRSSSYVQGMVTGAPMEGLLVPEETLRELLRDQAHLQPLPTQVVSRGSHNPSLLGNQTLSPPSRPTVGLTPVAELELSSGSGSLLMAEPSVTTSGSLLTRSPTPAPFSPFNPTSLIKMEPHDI
# SPIB, sequence (Q01892 whole entry): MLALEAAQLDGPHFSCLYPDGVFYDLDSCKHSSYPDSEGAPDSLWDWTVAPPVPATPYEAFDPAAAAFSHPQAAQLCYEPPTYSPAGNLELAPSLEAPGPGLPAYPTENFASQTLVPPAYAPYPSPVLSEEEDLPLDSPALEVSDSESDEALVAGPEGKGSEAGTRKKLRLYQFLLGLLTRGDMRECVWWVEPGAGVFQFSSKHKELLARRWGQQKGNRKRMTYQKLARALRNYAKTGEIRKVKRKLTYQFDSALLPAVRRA
# ELF1, sequence (P32519 whole entry): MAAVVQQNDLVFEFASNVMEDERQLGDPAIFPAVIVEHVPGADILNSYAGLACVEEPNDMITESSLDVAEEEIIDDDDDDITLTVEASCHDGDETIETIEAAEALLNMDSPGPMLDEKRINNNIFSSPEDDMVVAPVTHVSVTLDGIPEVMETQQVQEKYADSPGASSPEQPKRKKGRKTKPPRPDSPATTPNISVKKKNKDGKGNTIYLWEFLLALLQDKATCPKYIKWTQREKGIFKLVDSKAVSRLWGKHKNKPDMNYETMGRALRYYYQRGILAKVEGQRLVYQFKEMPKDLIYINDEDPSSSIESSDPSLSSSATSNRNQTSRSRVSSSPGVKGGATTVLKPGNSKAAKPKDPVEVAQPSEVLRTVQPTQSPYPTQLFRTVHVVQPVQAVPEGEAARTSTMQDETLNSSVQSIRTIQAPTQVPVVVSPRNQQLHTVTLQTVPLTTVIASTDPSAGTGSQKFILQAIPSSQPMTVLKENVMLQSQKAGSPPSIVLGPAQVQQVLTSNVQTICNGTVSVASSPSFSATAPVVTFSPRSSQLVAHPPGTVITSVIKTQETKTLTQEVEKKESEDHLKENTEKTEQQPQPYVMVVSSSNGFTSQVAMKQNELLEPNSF
# ETV1, sequence (P50549 whole entry): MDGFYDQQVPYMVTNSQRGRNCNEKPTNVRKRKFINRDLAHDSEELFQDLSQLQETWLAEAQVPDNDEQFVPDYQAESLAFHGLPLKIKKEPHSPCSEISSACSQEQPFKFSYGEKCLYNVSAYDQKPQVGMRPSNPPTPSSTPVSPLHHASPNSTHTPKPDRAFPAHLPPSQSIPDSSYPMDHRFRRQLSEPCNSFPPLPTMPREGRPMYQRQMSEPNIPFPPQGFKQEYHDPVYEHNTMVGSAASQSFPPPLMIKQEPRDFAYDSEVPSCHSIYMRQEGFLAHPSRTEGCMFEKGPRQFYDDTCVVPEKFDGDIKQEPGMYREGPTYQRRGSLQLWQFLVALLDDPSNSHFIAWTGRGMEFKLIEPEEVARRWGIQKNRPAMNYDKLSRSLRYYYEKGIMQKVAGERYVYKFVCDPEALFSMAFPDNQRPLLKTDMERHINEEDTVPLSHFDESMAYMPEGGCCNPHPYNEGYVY
Sequence,binding signal (FLI1),binding signal (ELK1),binding signal (GABPA),binding signal (ERG),binding signal (ELF1),binding signal (EHF),binding signal (SPI1),binding signal (SPIB),binding signal (ELK3),binding signal (FEV),binding signal (ETV5),binding signal (SPIC),binding signal (ELF4),binding signal (ELK4),binding signal (ETV2),binding signal (ELF3),binding signal (ETV1)
GAAGCG,"1.37 fold enrichment (6-mer frequency, TF over GST control)","1.24 fold enrichment (6-mer frequency, TF over GST control)","1.27 fold enrichment (6-mer frequency, TF over GST control)","1.42 fold enrichment (6-mer frequency, TF over GST control)","1.29 fold enrichment (6-mer frequency, TF over GST control)","1.53 fold enrichment (6-mer frequency, TF over GST control)","1.43 fold enrichment (6-mer frequency, TF over GST control)","1.28 fold enrichment (6-mer frequency, TF over GST control)","1.49 fold enrichment (6-mer frequency, TF over GST control)","1.37 fold enrichment (6-mer frequency, TF over GST control)","1.33 fold enrichment (6-mer frequency, TF over GST control)","1.27 fold enrichment (6-mer frequency, TF over GST control)","1.2 fold enrichment (6-mer frequency, TF over GST control)","1.2 fold enrichment (6-mer frequency, TF over GST control)","1.19 fold enrichment (6-mer frequency, TF over GST control)","1.22 fold enrichment (6-mer frequency, TF over GST control)","1.38 fold enrichment (6-mer frequency, TF over GST control)"
GGTTTG,"1.18 fold enrichment (6-mer frequency, TF over GST control)","1.15 fold enrichment (6-mer frequency, TF over GST control)","1.24 fold enrichment (6-mer frequency, TF over GST control)","1.13 fold enrichment (6-mer frequency, TF over GST control)","1.19 fold enrichment (6-mer frequency, TF over GST control)","1.22 fold enrichment (6-mer frequency, TF over GST control)","1.06 fold enrichment (6-mer frequency, TF over GST control)","1.01 fold enrichment (6-mer frequency, TF over GST control)","1.2 fold enrichment (6-mer frequency, TF over GST control)","1.12 fold enrichment (6-mer frequency, TF over GST control)","1.02 fold enrichment (6-mer frequency, TF over GST control)","1.27 fold enrichment (6-mer frequency, TF over GST control)","1.12 fold enrichment (6-mer frequency, TF over GST control)","1.26 fold enrichment (6-mer frequency, TF over GST control)","1.05 fold enrichment (6-mer frequency, TF over GST control)","1.09 fold enrichment (6-mer frequency, TF over GST control)","1.14 fold enrichment (6-mer frequency, TF over GST control)"
GGCCTC,"1.25 fold enrichment (6-mer frequency, TF over GST control)","1.2 fold enrichment (6-mer frequency, TF over GST control)","1.26 fold enrichment (6-mer frequency, TF over GST control)","1.19 fold enrichment (6-mer frequency, TF over GST control)","1.17 fold enrichment (6-mer frequency, TF over GST control)","1.21 fold enrichment (6-mer frequency, TF over GST control)","1.11 fold enrichment (6-mer frequency, TF over GST control)","1.18 fold enrichment (6-mer frequency, TF over GST control)","1.1 fold enrichment (6-mer frequency, TF over GST control)","1.07 fold enrichment (6-mer frequency, TF over GST control)","1.15 fold enrichment (6-mer frequency, TF over GST control)","1.01 fold enrichment (6-mer frequency, TF over GST control)","1.12 fold enrichment (6-mer frequency, TF over GST control)","1.17 fold enrichment (6-mer frequency, TF over GST control)","1.17 fold enrichment (6-mer frequency, TF over GST control)","1.05 fold enrichment (6-mer frequency, TF over GST control)","1.07 fold enrichment (6-mer frequency, TF over GST control)"
